The list is not random: actives were taken first. Their share in the collection is about 6.6%.
CSC inhib – blocks cancer stem cells. inhibition, % at 7.5 µM. cancer stem cell-like cells viability, luminescence. 300,000 tested, 1.1% active; in the data active = inhibition above about 75%; tested in HMLE shEcad cells
Beta cell apopt – blocks beta cell apoptosis. protection from apoptosis, % (concentration not given with the values). INS-1E cytokine-induced death, ATP luminescence, 48 h; percent of positive-control rescue, neutral wells zero. AID 435005. 300,000 tested, 0.8% active;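 active = Every replicate reaches about 75%, or at least half do and their mean reaches it too, limit read from the data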;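 note: 0% = cytokine-treated negative control wells and 100% = positive control rescue; higher means more ATP so stronger rescue from cytokine killing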
GRIN3A LBD mod – modulates the human NR3A ligand-binding domain | NR3A LBD differential scanning fluorimetry, Tm shift; 0% = protein alone, 100% = glycine-bound protein | Tm shift relative to glycine control, % at 25 µM | 340,000 tested, 2.5% active;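 active = melting temperature shift of at least 10% of the positive control shift, at one fixed dose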
Gli-Sufu block – Gli-Sufu pathway antagonism. inhibition, % at 5 µM. 340,000 tested, 0.74% active. AID 588413. Sufu-KO-LIGHT fibroblasts, Gli luciferase reporter luminescence;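 active = inhibition above about 55%, limit read from the data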;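 note: 0% = DMSO-treated cells and 100% = wells with medium but no cells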
Mdm2-MdmX inh – human Mdm2/MdmX binding inhibition | O15151+Q00987 | SaOS-2 split-luciferase Mdm2/MdmX complementation, luminescence | inhibition, % at 8 µM | 330,000 tested, 3% active | AID 485346;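 active = inhibition of at least 50% at 8 µM in the primary screen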
MPTP inh – permeability transition pore inhibition; inhibition, % at 10 µM; 360,000 tested, 1.4% active; isolated mouse mitochondria, Ca2+ swelling absorbance, 30 min;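 active = inhibition of 50% or more, scaled per plate between neutral and stimulator controls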;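 note: 0% = DMSO wells given calcium and 100% = 1 mM EGTA wells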
Mdm2 MdmX conf – human Mdm2/MdmX binding inhibition, confirmed | shares compounds with Mdm2-MdmX inh | luminescent assay | inhibition, % at 8 µM | 10,000 tested, 55% active | AID 489028; in the data active = inhibition above about 40%
Full FLuc ctr – full-length luciferase inhibition in Mdm2/MdmX counter-screen; shares compounds with Mdm2-MdmX inh; SaOS-2 full-length luciferase counterscreen, luminescence; inhibition, % at 8 µM; 6,200 tested, 77% active;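 active = mean inhibition at 8 µM reaching about 37%, which flags the compound as non-specific, limit read from the data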;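 note: p53-null SaOS-2 cells with luciferase driven by a doxycycline-inducible promoter; compound on cells about two nights before reading with doxycycline added after day one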
* hit, by the source's call; · = no result shown.

SMILES | CSC inhib | Beta cell apopt | GRIN3A LBD mod | Gli-Sufu block | Mdm2-MdmX inh | MPTP inh | Mdm2 MdmX conf | Full FLuc ctr
COc1ccc(OC)c(-c2csc(NC(=O)CN3C(=O)C4CCCCC4C3=O)n2)c1 (stereo unspecified) | 16.9 | -3.8 | -19.8 | 0.6 | -1.9 | -0.3 | · | ·
O=C(NCC1COc2ccccc2O1)c1ccc(Br)s1 (stereo unspecified) | 0.1 | 5.5 | -0.2 | -30.5 | -62.0 | 3.4 | · | ·
O[C@@H]1[C@@H](O)C=C2CCN3Cc4cc5c(cc4[C@H]1C23)OCO5 (stereo partly specified) | 6.2 | 36.4 | 0.6 | 69.2* | 83.6* | 1.7 | 75.6* | 101.3*
COc1ccc(NS(=O)(=O)c2cc(NC(=O)c3ccc(=O)[nH]c3)ccc2N2CCCC2)cc1 | 133.5* | 0.8 | -17.1 | -3.9 | 82.1* | 1.4 | 72.8* | 43.5*
O=C(CNC(=O)c1ccccc1F)OCn1nnc2ccccc2c1=O | -6.0 | -4.4 | 1.2 | -1.1 | -21.9 | 0.1 | · | ·
CCN1CCN(c2cc(C(C)C)nc3c(-c4ccccc4)c(C)nn23)CC1 | -4.2 | 3.4 | 0.5 | 5.9 | 54.6* | -1.7 | 27.9 | ·
CN1CCN(C2Cc3cc(Cl)ccc3Sc3cc(F)ccc32)CC1 (stereo unspecified) | 100.9* | · | -2.9 | 9.9 | 53.9* | -3.3 | 23.9 | ·
Cc1ccc(Sc2ncnc3onc(C)c23)c(C)c1 | · | · | -6.3 | -7.6 | · | -0.4 | · | ·
C[C@@H](C(=O)Nc1ccc2c(c1)OCCO2)n1c(=O)[nH]c2ccccc2c1=O | 15.6 | · | 0.3 | 45.5 | 61.8* | -1.4 | 81.0* | 76.2*
C[C@H](CO)N1C[C@H](C)[C@@H](CN(C)C(=O)Nc2ccccc2)Oc2ccc(NC(=O)Nc3ccc4c(c3)OCO4)cc2C1=O | · | -6.9 | -9.4 | -21.5 | 5.2 | -0.1 | · | ·
COc1ccc(S(=O)(=O)N2c3ccc(F)cc3CCC2C)cc1 (stereo unspecified) | 63.1 | · | 3.1 | 50.4 | 59.1* | 4.7 | 63.3* | 97.1*
c1ccc(N2CCN(c3nc(-c4ccccn4)nc4ccccc34)CC2)cc1 | -3.9 | 92.7* | -0.7 | 8.6 | 58.5* | -1.9 | 31.1 | ·
Nc1nonc1-n1nnc(C(=O)N/N=C/c2cccc(Cl)c2)c1CSc1ccccc1 | 6.2 | -5.7 | 6.0 | 7.8 | 6.1 | 7.2 | · | ·
O=c1cc(O)c2sc(Nc3cccc(C(F)(F)F)c3)nc2[nH]1 | 3.0 | · | 6.3 | -2.6 | 21.2 | 2.2 | · | ·
Cn1cncc1C#Cc1c(C=O)n(C)c2ccccc12 | -26.0 | -6.3 | -0.3 | -3.7 | 32.0 | 0.3 | · | ·
CCCc1nc2oc3c(NCCN(C)C)ncnc3c2c2c1CCCC2 | 7.4 | -0.4 | -1.3 | 17.0 | 55.9* | -4.8 | 59.8* | 38.2*
COc1ccc2[nH]cc(C(=O)CCl)c2c1 | 38.6 | -68.0 | -1.2 | 2.5 | 95.1* | 1.1 | 99.8* | 51.1*
O=c1ccc2ccc(Oc3ccc([N+](=O)[O-])cc3[N+](=O)[O-])cc2o1 | 58.8 | 0.5 | · | · | 57.6* | · | 60.0* | 71.7*
COc1cc2ccccc2cc1C(=O)N/N=C/c1ccc2c(c1)OCO2 | 55.0 | 4.5 | 11.5* | 1.5 | 50.9* | 0.1 | 70.5* | 53.4*
COC(=O)COc1ccc(/C=N/NC(=O)c2ccc(N(Cc3ccccc3)S(C)(=O)=O)cc2)cc1 | 22.5 | -2.5 | 1.2 | -1.8 | 61.2* | -12.1 | 21.9 | ·
CC1CC(C)CN(CCCNC(=O)c2cc3c(=O)[nH]c4ccccc4c3n2C)C1 (stereo unspecified) | 29.6 | 8.5 | 0.5 | 31.0 | 20.3 | 0.5 | · | ·
S=C(NCc1ccccc1)Nc1ccc2cn[nH]c2c1 | -9.5 | -3.3 | -11.6 | -17.1 | 18.6 | 1.7 | · | ·
CCN(CC)C(=O)c1cccc(-c2csc(C(C)(O)c3cccc(F)c3)n2)c1 (stereo unspecified) | · | · | · | · | · | 3.7 | · | ·
CC(C)=NOc1cc(NC(=O)CCl)cc([N+](=O)[O-])c1 | -6.2 | -42.0 | -5.4 | 14.2 | 94.8* | 4.3 | 69.6* | 56.1*
CCOC(=O)CNC(=O)CSc1ccc(-c2nc3ccccc3[nH]2)cn1 | -2.9 | 5.4 | 1.7 | -5.5 | -24.7 | 0.6 | · | ·
SMILES | CSC inhib | Beta cell apopt | GRIN3A LBD mod | Gli-Sufu block | Mdm2-MdmX inh | MPTP inh | Mdm2 MdmX conf | Full FLuc ctr
COc1cc2c(cc1OC)C(Nn1cnnc1)=NC1(CCCC1)C2 | -17.4 | · | 0.5 | 11.3 | 27.0 | 0.5 | · | ·
COC(=O)C1=C(C)N(Cc2ccccc2)C(=NCc2cccc(Cl)c2)N[C@H]1c1ccccc1 | 122.2* | 9.5 | -4.7 | -0.5 | 88.7* | 0.5 | 34.0 | ·
Clc1cccc(OCCN2CCN(CCOc3cccc(Cl)c3)CC2)c1 | 36.2 | 20.3 | -23.5 | -12.2 | 68.9* | -4.9 | 35.2 | ·
O=c1c2c3nc4ccccc4nc3n(/N=C/c3ccccn3)c2ncn1-c1ccccc1 | 34.9 | -5.7 | -1.3 | -15.5 | 73.9* | -0.6 | 49.4* | 54.6*
CC(=O)c1ccc(Nc2cc(C)nc3ccccc23)cc1 | 25.6 | · | -2.2 | 5.6 | 58.6* | -0.5 | 49.6* | 60.8*
Clc1ccc2nc(N3CCNCC3)nc(-c3ccccc3)c2c1 | 17.8 | 1.2 | -2.8 | -5.9 | 63.6* | 3.7 | 21.3 | ·
Cc1ccc2ccc(C(Nc3ccccn3)c3ccccc3)c(O)c2n1 (stereo unspecified) | · | · | -1.0 | 5.5 | 42.7 | 1.2 | · | ·
Clc1ccc(Cn2cc(/C=N/n3cnnc3)c3ccccc32)c(Cl)c1 | 25.2 | -5.1 | -16.1 | 1.7 | 56.5* | -2.6 | 0.1 | ·
COc1ccc(/C=C/C(=O)Nc2ccccc2F)cc1S(=O)(=O)N1CCOCC1 | -14.3 | -0.4 | -3.1 | -5.1 | 31.7 | -0.3 | · | ·
O=C(O)c1ccc(N/N=C/C=C/c2ccccc2[N+](=O)[O-])cc1 | 4.8 | -3.3 | 1.9 | -20.7 | -19.9 | 0.6 | · | ·
N#Cc1c(SCC(=O)Nc2ccc(Cl)cc2Cl)sc2c(O)cc(=O)[nH]c12 | -2.2 | -4.3 | -4.0 | -6.0 | 62.2* | -2.1 | -8.4 | ·
COc1ccc(C(=O)COC(=O)CNC(=O)c2cc(OC)cc(OC)c2)cc1 | -15.3 | 2.3 | -0.3 | -12.8 | -34.7 | 0.2 | · | ·
CC1(C)Cc2ccccc2C2=NNC(=O)C2=N1 | 25.4 | -27.4 | 1.2 | 31.4 | 85.8* | -1.0 | 64.9* | 29.2
Oc1ccc(/C=N/Nc2cc(N3CCCC3)nc(N3CCCC3)n2)cc1 | 5.3 | 5.3 | 3.8 | 7.4 | 29.2 | -0.8 | · | ·
COc1ccc2c(c1)c(C(=O)O)c(C)n2-c1ccccc1 | -8.2 | -3.6 | 1.1 | 0.5 | 7.3 | 0.4 | · | ·
CC12CNCC(C)(CN(C(c3ccccc3)c3ccccc3)C1)C2 | 38.6 | 28.0 | 0.1 | 2.5 | 95.9* | 7.0 | 46.7* | 63.3*
COc1cccc(CNC2CCCCCCC2)c1OC | -4.8 | 1.7 | -0.8 | 24.9 | -3.6 | -0.5 | · | ·
CCn1c(=NC(=O)CSC(C)=O)sc2ccccc21 | -5.8 | -6.9 | 1.0 | 4.1 | -14.3 | -2.4 | · | ·
Cc1ccc([N+](=O)[O-])cc1N(CC(=O)Nc1ccc(S(=O)(=O)Nc2cccc(C(F)(F)F)c2)cc1)S(C)(=O)=O | 100.2* | 99.4* | 12.3* | · | 55.0* | -3.8 | 45.1* | 39.2*
COc1ccc(Br)cc1S(=O)(=O)NNC(=O)c1c(C)nc2ccccn12 | 1.3 | 0.7 | -0.3 | 1.7 | -10.3 | 0.5 | · | ·
COc1ccc(OC)c(Nc2nc(-c3cccc([N+](=O)[O-])c3)nc3ccccc23)c1 | 7.8 | -8.6 | -5.1 | 13.5 | 59.5* | 2.0 | -4.8 | ·
